# Experimental data: PubChem BioAssay AID651820 (National Center for Advancing Translational Sciences (NCATS), 2012)
# Hit rate of the full screen: of about 340,000 compounds, about 12,000 (3.5%) were called active. Inconclusive results (about 18%) are left out. The entries come from a sample that favours actives as a whole. A call without a number means that no potency is given here. Unmarked numbers belong to inactive results. The call rests on the fitted dose curve; in most records, active means well fitted inhibition curve with a large enough effect; inconclusive means small, poorly fitted or top-dose-only effect, or another doubt; inactive means no such curve, though single readings can be large or run the other way.
# Test: qHTS Assay for Inhibitors of Hepatitis C Virus (HCV)
# Conditions: Huh7.5.1 HCVcc-Cre infection, luciferase reporter, 44 h; series mostly up to 41.8 µM
# Outline: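 Compounds are dispensed onto cells plated 4 h earlier at 1,000 per well, with HCVcc-Cre virus (about 0.5 moi) added next. Following 44 h of culture, luminescent signal is measured for 15 sec after 15 min with substrate at room temperature.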
# Potency means the concentration at half of the fitted maximal effect.
SMILES,Potency,"activity change, negative = inhibition"
Cc1ccc(C)c(N2CCN(C(=O)CCc3nc(-c4cccc(C(F)(F)F)c4)no3)CC2)c1,inactive,
COCCCNC(=O)CSc1nc2ccc(N3CCOCC3)cc2c(=O)n1CCc1ccccc1,inactive,
COc1ccc(Nc2ccc3ccccc3c2)cc1,inactive,
COc1ccc2[nH]c3c(=O)n(Cc4ccco4)cnc3c2c1,inactive,
CC(OC(=O)c1ccccc1NCCO)C(=O)Nc1ccnn1C(C)C (stereo not given),inactive,
CCOc1ccc(S(=O)(=O)Nc2cccc(C(=O)NCC3(N4CCCCC4)CCCCC3)c2)cc1,12.6 µM (active),
O=C(OCc1nnc(-c2ccccc2)o1)c1cc(=O)[nH]c2ccccc12,inactive,
CCOc1ccc(-n2c(O)c(/C=N/c3ccnn3Cc3ccncc3)c3ccccc3c2=O)cc1,inactive,
COc1cccc(NC(=O)CSc2nnc(C3CCCCC3)n2N)c1,inactive,
CC(C)c1ccc(/C=C/C(=O)NCCCN2CCOCC2)cc1,inactive,
CC(C)NC(=O)Nc1cccc2c1O[C@@H](CN(C)S(=O)(=O)c1ccc(F)cc1)[C@@H](C)CN([C@H](C)CO)C2=O,inactive,
C[C@H]1COC(=O)[C@H](CC(=O)OC(C)(C)C)C/C=C\C[C@@H](CC(=O)N[C@H](CO)Cc2ccccc2)C(=O)N1,inactive,
CCN(CC)S(=O)(=O)c1ccc(N(C)CCc2ccc(OC)c(OC)c2)nc1,inactive,
O=C(Cc1ccccc1)NC(=S)Nc1ccc(N2CCCCC2)cc1,inactive,
O=C(NCc1ccc(Cl)cc1)C(=O)NCC1CCCN1S(=O)(=O)c1cccs1 (stereo not given),inactive,
C=CCn1c(SCC(=O)Nc2ccc(NC(C)=O)cc2)nc2sc(C)c(C)c2c1=O,inactive,
O=C1NCC(Nc2ccccc2)C(=O)N1 (stereo not given),inactive,
CCc1ccc(-c2nn(-c3ccccc3C)cc2C(=O)N2CCN(C3CCS(=O)(=O)C3)CC2)cc1 (stereo not given),inactive,
CCOc1ccc(C(CC(=O)O)NC(=O)Cc2ccccc2)cc1OC (stereo not given),inactive,
Brc1cnc2ccccc2c1N1CCCCC1,inactive,
CC(OC(=O)Cc1ccc(F)cc1)C(=O)N1CCc2ccccc21 (stereo not given),inactive,
c1ccc(-c2oc3ncnc(N4CCOCC4)c3c2-c2ccccc2)cc1,inactive,

SMILES,Potency,"activity change, negative = inhibition"
OCCN1CCN(c2nnc(-c3ccccc3)c3ccccc23)CC1,inactive,
Oc1cccc(/C=N/Nc2ccc(Cl)nn2)c1O,2.51 µM (active),
COc1cc2c(cc1OC)CN(C(C)C(=O)Nc1cccc(S(=O)(=O)N3CCOCC3)c1)CC2 (stereo not given),inactive,
COc1ccc(C(=O)NCc2ccccc2C)cc1S(=O)(=O)NC1CCCC1,inactive,
CCOC(=O)C1=C(c2ccccc2)NC(=S)NC1c1ccc(Cl)cc1 (stereo not given),11.2 µM (active),
COc1ccc(Br)cc1CN(C)C(=O)C1CC(=O)N(C2CCCC2)C1 (stereo not given),inactive,
O=C(COC(=O)c1ccc2c(c1)OCCO2)NCc1ccccc1Cl,inactive,
CCN(CC)P(=O)(Nc1ccc(SC(F)F)cc1)c1ccc(N(C)C)cc1NC(=O)c1ccco1 (stereo not given),22.4 µM (active),
COc1ccc(-c2n[nH]c(C)c2-c2ccc(OC)c(OC)c2)c(O)c1,11.2 µM (active),
O=C(O)C(c1cccs1)C1(O)CCCCC1 (stereo not given),inactive,
CC(=O)c1cccc(NC(=O)c2ccncc2)c1,inactive,
Cc1cccc(-n2ncc(C#N)c2-n2cccc2)c1,inactive,
CCCn1c(N)c(N(CCOC)C(=O)C2CCCC2)c(=O)[nH]c1=O,inactive,
COc1ccc([C@H]2CC(=O)C=C(/C=C/c3ccc(Cl)cc3)C2)cc1,inactive,
COc1ccc(-c2oc3ncnc(NCCCO)c3c2-c2ccc(OC)cc2)cc1,12.6 µM (active),
COC(=O)Cc1ccc(OC(=O)C2CCN(S(=O)(=O)c3ccc(OC)c(OC)c3)CC2)cc1,inactive,
CN(C(=O)CSc1cccc[n+]1[O-])C1CCCCC1,inactive,
Cn1nnnc1SCC(=O)Nc1nc2ccccc2s1,inactive,
COC1=CC(=O)OC(C)(c2ccccc2)C1 (stereo not given),inactive,
CCOc1ccc(Br)cc1CSC(=N)N,11.2 µM (active),
C=CC(=O)Nc1ccc(Nc2ccnc(Nc3ccc(N4CCN(C)CC4)cc3)n2)cc1,,29.9% [at 8.37 µM]
N=C1C(c2nc3ccccc3[nH]2)=C(O)CN1NC(=O)c1c[nH]c2ccccc12,inactive,

SMILES,Potency,"activity change, negative = inhibition"
S=c1ccc2ccccc2[nH]1,inactive,
Cc1noc(C)c1S(=O)(=O)N1CCCC(C(=O)Nc2nccs2)C1 (stereo not given),inactive,
O=C(Nc1ccc(N2CCN(C(=O)C3CC3)CC2)cc1)c1cccs1,inactive,
COc1ccc(CCNC(=O)C(=O)NCC2OCCN2S(=O)(=O)c2ccc(F)cc2)cc1OC (stereo not given),inactive,
C#CCOCCOCCOCCNc1nc(N2CCN(C(=O)Cn3cc(CCO)nn3)CC2)nc(N2CCN(C(=O)Cn3cc(CCCN=C(N)N)nn3)CC2)n1,inactive,
Cc1ccc(-n2nc3cc(Cl)c(NC(=O)c4ccco4)cc3n2)cc1,inactive,
c1coc(CNc2ncnc3ccccc23)c1,3.55 µM (active),
COc1ccc(NS(=O)(=O)c2ccc(NC(=O)c3ccc(N(C)S(C)(=O)=O)cc3)cc2)cc1,5.62 µM (active),
CC(C)(C)N(CC#CCC(O)(c1ccccc1)C1CCCC1)CCO (stereo not given),inactive,
c1ccc2c(NCC3CCCO3)nc(-c3ccncc3)nc2c1 (stereo not given),10 µM (active),
COc1ccccc1C(=O)NCC(=O)OCC(=O)Nc1nnc(-c2ccccc2)o1,inactive,
CC1(C)Cc2cccc(OCC(N)=O)c2O1,inactive,
Nc1c(N(Cc2ccco2)C(=O)c2cccc(F)c2)c(=O)[nH]c(=O)n1Cc1ccccc1,inactive,
CCOC(=O)C1=C(C)N(C[C@@H]2CC[C@@H](Cc3ccc(-c4ccccc4)cc3)O2)C(=O)NC1c1ccc([N+](=O)[O-])cc1 (stereo not given in full),11.2 µM (active),
Cc1oc2c(F)c(F)c(F)c(F)c2c1S(=O)(=O)Nc1cccc(C(F)(F)F)c1,4.47 µM (active),
O=C(CN1C(=O)NC2(CCCCCCC2)C1=O)NCc1ccc(F)cc1,inactive,
O=C(COC(=O)c1ccc(F)cc1)Nc1ccc2c(c1)OCO2,inactive,
Cc1cc2c(cc1C)N(C(=O)CN1C(=O)c3ccccc3C1=O)C(C)(C)c1ssc(=S)c1-2,8.91 µM (active),
CCC(C)N1C(=S)SC(C)(C)C1N(O)C(=O)NC1CCCCC1 (stereo not given),inactive,
CC1=CC(C)(C)Nc2ccc(OC(=O)CN3C(=O)C4CCCCC4C3=O)cc21 (stereo not given),11.2 µM (active),
O=C(Nc1ccc(N2CCN(C(=O)c3cccs3)CC2)cc1)c1cccnc1Cl,inactive,
COc1ccccc1-n1cnc2cc(NS(=O)(=O)c3ccccc3)ccc21,22.4 µM (active),

SMILES,Potency,"activity change, negative = inhibition"
COC(=O)c1sc2ncccc2c1OCc1ccc(Cl)cc1Cl,inactive,
Cc1ccccc1Nc1nnc(C)c(=O)[nH]1,inactive,
CCN1CCc2c(C#N)c(NCc3ccccc3)nc(NCCO)c2C1,inactive,
CSCc1cc(N(C)C)nc(SCc2ccc(Cl)cc2Cl)n1,8.91 µM (active),
COCCn1c(SC(C)C(=O)NC2CC2)nnc1-c1cccc(C)c1 (stereo not given),inactive,
CC1CC(C)CN(C(=O)COC(=O)c2ccc3ncsc3c2)C1 (stereo not given),inactive,
O=C(CCc1ccc(S(=O)(=O)N2CCOCC2)cc1)OCC(=O)c1ccc(Br)cc1,inactive,
O=C(CN1CCOCC1)Nc1cc(Cl)ccc1Cl,inactive,
Nc1c(C(=O)c2cccs2)sc2nsc(SCCN3CCCCC3)c12,10 µM (active),
O=C(N/N=C/c1cccnc1)c1cc2ccccc2cc1O,inactive,
COc1cc(OC)c(C(=O)NNC(=O)c2ccccc2-n2cccc2)cc1OC,inactive,
Oc1[nH]c2ccccc2c1N=Nc1c(F)c(F)c(F)c(F)c1F,inactive,
CCN(CC)S(=O)(=O)c1ccc(Cl)c(NC(=O)c2ccncc2)c1,inactive,
COc1cccc(N2CCN(C(=O)C3CCCN(S(=O)(=O)c4cnc[nH]4)C3)CC2)c1 (stereo not given),inactive,
COC(=O)c1c(NC(=O)CSc2nncs2)sc2c1CCCCC2,7.08 µM (active),
COc1ccc(CC(=O)Nc2nc(-c3ccc(F)c(F)c3)cs2)cc1OC,4.47 µM (active),
Nc1nc(Nc2ccccc2)nc(NCCO)c1[N+](=O)[O-],inactive,
CCS(=O)(=O)N1CCCC(C(=O)NCc2ccc(C)cc2)C1 (stereo not given),inactive,
CCOc1ccc(OCC(=O)OC(C)C(=O)NC2CCCCC2C)cc1 (stereo not given),inactive,
Cc1ccccc1C(=O)N1CCN(c2ccc(NC(=O)c3cccs3)cc2)CC1,11.2 µM (active),
COc1cccc(NC(=S)NCc2ccco2)c1,inactive,
COc1cccc(/C=N/Nc2ncc(C(F)(F)F)cc2Cl)c1O,5.62 µM (active),

SMILES,Potency,"activity change, negative = inhibition"
CCOc1ccc(C(CC(=O)O)NC(=O)C23CC4CC(CC(C4)C2)C3)cc1OC (stereo not given),inactive,
COc1ccc(CNC2CCCCC2)cc1,inactive,
CC(=O)NC12CC3CC(C1)CC(C(=O)N1CCN(S(=O)(=O)c4cccs4)CC1)(C3)C2,inactive,
OC(c1ccc(Cl)cc1)C(CN1CCOCC1)c1ccccc1 (stereo not given),inactive,
CCCCn1c(N)c(N(CC)C(=O)c2ccc(N(C)S(=O)(=O)c3ccc(C)cc3)cc2)c(=O)[nH]c1=O,inactive,
CCn1nc(NC(=O)c2ccco2)c2cc3ccc(C)cc3nc21,10 µM (active),
COc1ccc(NC(=O)C2=CC(c3ccc(OC)c(OC)c3)=NS(=O)(=O)N2C)cc1,8.91 µM (active),
CC(=O)N1CCc2ccc(N)cc21,inactive,
Cn1nc(C(F)(F)F)c(C(=O)Nc2cccc(C(F)(F)F)c2)c1SCc1ccc(Cl)cc1,10 µM (active),
O=C(NCc1ccccc1Cl)c1ccc2c(=O)n(CC3CCCO3)c(=S)[nH]c2c1 (stereo not given),6.31 µM (active),
O=C1OC(Cc2ccccc2)C(c2ccccc2)C1=O (stereo not given),inactive,
Cc1ccc(C)c(NS(=O)(=O)c2cc(Br)cnc2N)c1,inactive,
C=CCC(NC(=O)Cc1ccccc1)C(=O)NCCC (stereo not given),inactive,
Clc1ccc(Nc2ncnc3c2nnn3Cc2ccccc2)cc1,inactive,
COc1ccc(CNC(=O)CN2C(=O)NC3(CCCc4sccc43)C2=O)cc1 (stereo not given),inactive,
CCOc1ccc(-n2c(SCC(=O)Nc3ccc(OC)cc3)nc3sc4c(c3c2=O)CCN(C)C4)cc1,11.2 µM (active),
CC(=O)c1ccc(NC(=O)CCNS(=O)(=O)c2cc(Br)cnc2N)cc1,inactive,
Cc1ccc(NC(=O)Cn2c(C)csc2=O)cc1,inactive,
CCN(CC(=O)Nc1ccccc1C(=O)NC1CC1)Cc1cccs1,inactive,
COc1cccc(/C=N/Nc2ccc(Cl)nn2)c1,inactive,
COc1ccc2nc3n(c(=O)c2c1)-c1ccc(Cl)cc1C(=O)NC3Cc1ccccc1 (stereo not given),inactive,
Cc1cccc(OCC(O)Cn2c(=N)n(CCN3CCOCC3)c3ccccc32)c1 (stereo not given),inactive,
